Assay outcomes (PubChem)
AMA1 RON2 block – AMA1-RON2 (P. falciparum) interaction inhibition; AlphaScreen AMA1-biotinylated RON2 peptide binding; Potency, µM (titrated, usually from 58.2 µM), for inactives: at the highest dose activity change, negative = inhibition, most hits filed as inhibitors; 0.2% of 360,000 active; AID 720542;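 note: 0% = vehicle wells and -100% = peptide control; nearly all actives have a fitted effect of over 45% in size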
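AMA1 (3D7) with his tag at 25 nM final met compounds first, then biotinylated RON2 peptide at 25 nM; detection used donor plus acceptor beads, 10 µg/mL apiece, read by AlphaScreen after 30 min at room temperature.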
SARS PLpro yeast – blocks SARS-CoV papain-like protease in a yeast assay | S. cerevisiae expressing SARS-CoV PLpro, growth rescue | Potency, µM (highest dose often 32.9 µM), inactives show at the highest dose activity, positive = growth rescue, hits mostly activators | 0.19% of 330,000 active | AID 485353; calls by dose curve; note: 0% is about no effect; nearly all actives have a fitted effect of over 55% in size
Pf growth 48h – P. falciparum growth inhibition at 48 hours (one generation); 5.9% of 310,000 active; Potency, µM (titrated, usually from 28.7 µM), for inactives: top-dose activity change, negative = inhibition, usual class: inhibitors; P. falciparum luciferase growth in erythrocytes, 48 h; note: % is set by controls: 0 for no effect and ±100 for the full control effect
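First compound was added to culture medium, then infected red cells at 0.1% parasitemia and 2% hematocrit (final). After incubation at 37 C under 5% CO2, luciferase detection reagent was dispensed and light output recorded.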
Pf growth 96h – inhibits malaria parasite growth, 96 h. P. falciparum luciferase reporter growth, 96 h. 6.9% of 320,000 active. Potency, µM (titrated, usually from 28.7 µM), for the others: top-dose activity change, negative = inhibition, hits mostly inhibitors; note: % is set by controls: 0 for no effect and ±100 for the full control effect
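P. falciparum expressing integrated firefly luciferase, in erythrocytes at 2% hematocrit, 0.05% parasitemia, incubated with compounds 96 h at 37 C, 5% CO2. Growth inhibition read as loss of luminescence; two-generation exposure targets delayed-death apicoplast inhibitors.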
An asterisk follows results filed as active; ? = inconclusive; / = not tested or not shown; [ ] = another dose, or the depositor's remark. The list is not random: actives were taken first. Their share in the collection is about 9.4%. Unless noted, calls come from the whole dose curve; as a rule, active = well fitted curve in the direction sought with a large enough effect; inconclusive = small, poorly fitted or top-dose-only effect, or another doubt; inactive = no such curve, though single readings can be large; an effect the other way counts as inactive or inconclusive. Potency is the fitted concentration of half-maximal effect.

SMILES	AMA1 RON2 block	SARS PLpro yeast	Pf growth 48h	Pf growth 96h
O=S(=O)(c1ccccc1)c1cnn(-c2ccccc2)c1-c1ccc(F)cc1	-18.0%	-5.8%	?	5.86µM*
Cn1c(=O)cc(OCC(=O)NCCCN2CCN(c3ccccc3F)CC2)c2ccccc21	-4.9%	-1.7%	/	?
O=C(NCc1ccccn1)C1CCCN(Cc2cnn(-c3ccccc3)c2-n2cccc2)C1 (stereo unspecified)	94.2%	0.3%	?	0.8%
CC(C)(C)c1ccc(C(=O)c2c[nH]c(C(=O)NCCCn3ccnc3)c2)cc1	6.4%	-4.5%	11.7µM*	7.38µM*
O=C(Cn1nnc(-c2ccccc2NC(=O)c2cccs2)n1)Nc1ccccc1	0.0%	-5.2%	?	0.0%
CCN(CC)CCCN1C(=O)C(=O)/C(=C(/O)c2ccc3c(c2)CC(C)O3)C1c1cccnc1 (stereo unspecified)	/	2.6%	10.8%	1.47µM*
Cc1ccccc1OCCNCC(C)O (stereo unspecified)	?	1.4%	0.6%	13.1µM*
COc1cccc(-c2nn(-c3ccc(C)cc3)cc2C(=O)NCC(c2cccs2)N2CCOCC2)c1 (stereo unspecified)	-5.4%	/	3.29µM*	?
CN(C)C(=S)N=Nc1[nH]c2ccccc2c1O	64.7%	-0.2%	?	?
COCCN1CC(=O)N2C(c3cccc(OC)c3)c3[nH]c4ccccc4c3C[C@H]2C1=O (stereo partly specified)	-2.4%	1.0%	11.7µM*	?
COc1ccc(OCCSc2nc3ccccc3n2CC(=O)O)cc1	45.8%	1.1%	-1.6%	/
CCOC(=O)c1[nH]c2ccc(OC)cc2c1NC(=O)CN1CCN(c2ccccn2)CC1	/	-3.2%	-14.2%	-18.8%
COc1cccc(C2C3=C(N=c4s/c(=C\c5ccccc5O)c(=O)n42)c2ccccc2CC3)c1OC (stereo unspecified)	/	-2.2%	1.85µM*	2.94µM*
CC(=O)Nc1ccccc1-c1nc2ccccc2nc1OCC(=O)c1ccc2ccccc2c1	-9.4%	6.7%	?	-26.8%
CN(C)/C=C(\C#N)S(=O)(=O)c1ccccc1	4.5%	11.0%	1.8%	-14.5%
CCOc1ccc(NC(=O)CN2CCCC2c2cccs2)cc1S(=O)(=O)N1CCCC1 (stereo unspecified)	-9.5%	-1.6%	11.7µM*	14.7µM*
O=C(N/N=C/c1cn(Cc2cccc(F)c2)c2ccccc12)c1cc(O)cc(O)c1	25.1µM*	5.7%	-9.0%	?
Cc1ccccc1OCCN=Cc1c(O)n(C)c(=O)n(C)c1=O	-13.6%	7.2%	-2.9%	?
CCOc1ccc(CC2c3cc(OCC)c(OCC)cc3CCN2C(=O)c2cc(OC)c(OC)c(OC)c2)cc1OCC (stereo unspecified)	-2.7%	3.1%	1.47µM*	1.31µM*
NC(=O)CSc1ccc(-c2ccc(F)cc2)nn1	-2.3%	6.3%	27.1%	-9.0%
CSC1=NCCN1C(=O)c1cccs1	-2.7%	8.3%	/	13.1µM*
Cc1ccccc1Nc1nc(-c2sc(NC(=O)c3ccccc3)nc2C)cs1	/	-4.0%	9.28µM*	11.7µM*
CCC1(c2ccccc2)NC(=O)N(CC(=O)Nc2cc(S(=O)(=O)N3CCCCC3)ccc2OC(C)C)C1=O (stereo unspecified)	-3.0%	/	10.4µM*	?
CCOC(=O)c1c(-c2ccc(C)cc2)csc1NC(=O)C1CCCO1 (stereo unspecified)	-15.1%	-42.3%	?	9.28µM*
CCOC(=O)C(=CNc1cc(Cl)c(-c2ccco2)c(Cl)c1)C(=O)OCC	-7.3%	-1.4%	11.7µM*	-110.3%
SMILES	AMA1 RON2 block	SARS PLpro yeast	Pf growth 48h	Pf growth 96h
CC(=O)N1CCN(C(=O)CCc2nnc(CCCCc3ccccc3)o2)CC1	8.1%	1.4%	-5.2%	11.7µM*
Cc1ccc(S(=O)(=O)NC(=NC(C)C(=O)O)c2ccccc2)cc1 (stereo unspecified)	0.5%	10.7%	10.1%	-0.9%
Cc1ccc(C(=O)NC(C(=O)Nc2ccccc2)c2ccccc2)cc1 (stereo unspecified)	8.5%	2.0%	9.28µM*	-6.6%
COc1ccc(/C=N/NC(=O)NC23CC4CC(CC(C4)C2)C3)c(OC)c1	0.3%	-6.4%	8.28µM*	?
COc1cc(OC)cc(C(=O)N[C@H](C(=O)Nc2ccccc2N2CCOCC2)C(C)C)c1	-17.9%	0.7%	/	8.28µM*
CSc1nnc(CCCCCCCCc2nnc(SC)o2)o1	-3.3%	-0.9%	?	13.1µM*
CCCC(C(=O)NC(C)(C)CC)N(CC1CCCO1)C(=O)CNS(=O)(=O)c1ccc(F)cc1 (stereo unspecified)	-12.9%	0.5%	?	-19.2%
CCc1c(C)nc2ncnn2c1N1CCC(C(=O)NCc2cccc(OC)c2)CC1	8.5%	-1.1%	?	?
CCCCN(CC)C(=O)c1cc2cc3ccc(OC)cc3nc2o1	26.0%	-4.5%	11.7µM*	5.22µM*
COC(=O)c1c(NC(=O)CN2CCC3(O)CCCCC3C2c2ccc(F)cc2)sc(C)c1C (stereo unspecified)	5.9%	-17.0%	8.28µM*	?
Cc1ccc(NC(=O)CCNS(=O)(=O)c2ccc3[nH]c(=O)oc3c2)c(Cl)c1	-4.4%	-0.4%	-8.5%	2.1%
Cc1cc(C(=O)CN2C(=O)NC3(CCCc4ccccc43)C2=O)c(C)n1Cc1ccco1 (stereo unspecified)	/	1.2%	1.65µM*	/
C[C@]12O[C@H](C[C@]1(O)CO)n1c3ccccc3c3c4c(c5c6ccccc6n2c5c31)CNC4=O	/	/	0.169µM*	0.151µM*
CN(C)C(=O)CSc1nnc(CCCCCNC(=O)OC(C)(C)C)o1	3.6%	-4.4%	-2.1%	?
Cc1ccc(C(O)(CNCc2ccccc2)c2ccccc2)cc1 (stereo unspecified)	-5.6%	-2.0%	?	?
COC(=O)c1cc2sccc2n1CC(=O)Nc1cccc(SC)c1	-1.8%	/	-13.6%	3.29µM*
CC(/C=N/NC(=O)NC1CCCCC1)=C\c1ccccc1	-22.9%	-2.2%	10.4µM*	-5.0%
CC1(C)CC(=O)C2=C(C1)NC1=C(C(=O)c3ccccc31)C2c1ccccc1 (stereo unspecified)	-29.4%	?	13.1µM*	?
CCNc1nc(NC(C)CC)nc(Oc2ccc(=O)[nH]n2)n1 (stereo unspecified)	5.0%	1.1%	8.2%	/
CC1(C(=O)N/N=C/c2ccccc2)CC1(Br)Br (stereo unspecified)	10.9%	-0.9%	34.7%	?
COc1cc(NC(=O)c2cc(C)nc3ccccc23)cc(OC)c1OC	14.0%	-0.4%	-20.6%	-5.3%
O=C(/C=C/c1cccs1)Nc1cccnc1	-1.7%	-10.8%	216.5%	4.65µM*
c1ccc(-c2cnnc(-c3ccccn3)n2)cc1	10µM*	/	/	/
